# Measured values from PubChem BioAssay (NCATS).
# Records with an inconclusive call do not appear. The source made the active and inactive calls. Unless noted, calls come from the whole dose curve; as a rule, active = well fitted curve in the direction sought with a large enough effect; inconclusive = small, poorly fitted or top-dose-only effect, or another doubt; inactive = no such curve, though single readings can be large; an effect the other way counts as inactive or inconclusive.
# Assays:
# [1] = target: Lysosomal acid glucosylceramidase (Homo sapiens) (UniProt P04062); experiment: Glucocerebrosidase-p2 (AID 348; in the data active = potency below about 10 µM; note: potency is the fitted concentration of half-maximal effect); conditions: purified GBA, blue fluorogenic substrate, 40 min
# Sequence of Lysosomal acid glucosylceramidase (Homo sapiens) (P04062 whole entry, looked up): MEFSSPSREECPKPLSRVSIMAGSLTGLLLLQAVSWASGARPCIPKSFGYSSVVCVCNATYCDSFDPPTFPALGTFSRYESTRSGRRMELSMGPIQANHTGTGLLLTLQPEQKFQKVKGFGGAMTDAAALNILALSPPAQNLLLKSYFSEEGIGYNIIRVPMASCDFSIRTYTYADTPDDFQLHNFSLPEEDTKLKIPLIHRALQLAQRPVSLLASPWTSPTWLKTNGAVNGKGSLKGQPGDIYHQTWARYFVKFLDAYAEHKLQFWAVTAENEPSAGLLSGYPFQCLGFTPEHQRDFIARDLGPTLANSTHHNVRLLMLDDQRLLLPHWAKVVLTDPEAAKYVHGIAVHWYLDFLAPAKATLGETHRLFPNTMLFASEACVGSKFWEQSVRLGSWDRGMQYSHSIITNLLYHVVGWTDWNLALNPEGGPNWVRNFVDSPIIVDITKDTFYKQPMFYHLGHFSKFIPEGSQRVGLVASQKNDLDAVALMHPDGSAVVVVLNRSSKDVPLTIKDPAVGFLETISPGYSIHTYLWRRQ
# In short: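 Normal human glucocerebrosidase (0.2 nM) with blue fluorogenic substrate (80 uM final) in citrate/phosphate pH 5.9 with 10mM sodium taurocholate, 0.01% tween-20; 40 min RT, NaOH/glycine stop; fluorescence Ex 365/Em 440; AC50 from a titration from 0.6 nM upwards.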
# [2] = AP1 Signaling Pathway (AID 357; active = well fitted curve in either direction with a large enough effect, not every such curve was filed as active;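 note: ME-180 reporter cells stimulated with EGF at its EC50 level; % is set by controls: 0 for no effect and ±100 for the full control effect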); conditions: ME-180 AP-1-bla reporter, EGF-induced, beta-lactamase ratio, 5 h; at 7.69 µM (top of the series) unless noted
# In short: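 Modulation of EGF-driven AP-1 transcription was assessed with a beta-lactamase reporter in ME-180 cells. Compound and EC50 EGF were co-incubated 5 hours at 37 °C before 2.5-hour CCF4 loading at room temperature and dual-emission reading.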
# [3] = target: Cytochrome P450 1A2 (Homo sapiens) (UniProt P05177); experiment: p450-cyp1a2 (AID 410; calls by dose curve; note: potency is the fitted concentration of half-maximal effect;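 for activity change, negative = inhibition: -100% = full effect of reference inhibitor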); conditions: recombinant CYP1A2, luciferin-ME demethylation, luminescence; series mostly up to 57 µM
# Sequence of Cytochrome P450 1A2 (Homo sapiens) (P05177 whole entry, looked up): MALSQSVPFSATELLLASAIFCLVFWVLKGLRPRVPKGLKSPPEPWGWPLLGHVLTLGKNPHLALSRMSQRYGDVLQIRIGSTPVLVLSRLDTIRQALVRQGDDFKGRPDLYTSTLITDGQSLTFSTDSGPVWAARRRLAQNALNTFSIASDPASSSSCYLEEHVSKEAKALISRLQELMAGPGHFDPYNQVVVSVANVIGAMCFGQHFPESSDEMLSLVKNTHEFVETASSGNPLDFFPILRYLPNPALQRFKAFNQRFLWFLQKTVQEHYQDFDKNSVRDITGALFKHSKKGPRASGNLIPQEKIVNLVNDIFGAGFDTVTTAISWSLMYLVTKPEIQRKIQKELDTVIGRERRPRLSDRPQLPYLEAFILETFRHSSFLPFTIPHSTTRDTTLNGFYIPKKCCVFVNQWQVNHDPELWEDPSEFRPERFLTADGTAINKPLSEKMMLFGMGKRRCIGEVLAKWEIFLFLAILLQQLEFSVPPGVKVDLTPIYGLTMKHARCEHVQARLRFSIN
# In short: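 Luminescent demethylation readout: Luciferin-ME (100uM, equal to Km) turned over by 20nM CYP1A2 for 60 min at room temperature after NADPH regeneration addition, following 10 min compound preincubation. Normalization used 57 uM furafylline as full inhibition.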
# [4] = NFAT Signaling Pathway (AID 444; active = well fitted curve in either direction with a large enough effect, not every such curve was filed as active;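 note: carbachol stimulus at about its EC50 of 1 µM final; % is set by controls: 0 for no effect and ±100 for the full control effect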); conditions: Jurkat NFAT-bla M1, carbachol, beta-lactamase ratio, 5 h; at 7.69 µM (top of the series) unless noted
# In short: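 Jurkat cells with NFAT-driven β-lactamase reporter and co-expressed M1 receptor, stimulated with carbachol (final 1 uM, ~EC50), compound titration, 5 h at 37 °C. CCF4 loaded 1 h at RT; 460/530 nm ratio gave %activity and AC50.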
# [5] = Stat Signaling Pathway (AID 446; active = well fitted curve in either direction with a large enough effect, not every such curve was filed as active;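 note: ME-180 cervical cancer cells given 40 pM IL-6 alongside compound; SIE-controlled beta-lactamase reporter measured as 460/530 nm FRET emission ratio; % is set by controls: 0 for no effect and ±100 for the full control effect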); conditions: ME-180 SIE beta-lactamase reporter, IL-6 stimulated, 5 h; at 7.69 µM (top of the series) unless noted
# In short: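 Normalization used AC90 stimulation (300 pM IL-6) and AC90 inhibition (125 nM pan-JAK inhibitor at 40 pM IL-6). The underlying signal is SIE-driven beta-lactamase in ME-180 cells after 5 h IL-6 exposure with compound.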
# [6] = target: Glucocorticoid receptor (Homo sapiens) (UniProt P04150); experiment: GR-GFP Redistribution (AID 450;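 active = compounds whose dose series gives a full or clear partial fitted curve of increased nuclear translocation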; note: potency is the fitted concentration of half-maximal effect); conditions: U2OS GR-GFP nuclear translocation, laser cytometry, 2 h
# Sequence of Glucocorticoid receptor (Homo sapiens) (P04150 whole entry, looked up, the tested form may be a part): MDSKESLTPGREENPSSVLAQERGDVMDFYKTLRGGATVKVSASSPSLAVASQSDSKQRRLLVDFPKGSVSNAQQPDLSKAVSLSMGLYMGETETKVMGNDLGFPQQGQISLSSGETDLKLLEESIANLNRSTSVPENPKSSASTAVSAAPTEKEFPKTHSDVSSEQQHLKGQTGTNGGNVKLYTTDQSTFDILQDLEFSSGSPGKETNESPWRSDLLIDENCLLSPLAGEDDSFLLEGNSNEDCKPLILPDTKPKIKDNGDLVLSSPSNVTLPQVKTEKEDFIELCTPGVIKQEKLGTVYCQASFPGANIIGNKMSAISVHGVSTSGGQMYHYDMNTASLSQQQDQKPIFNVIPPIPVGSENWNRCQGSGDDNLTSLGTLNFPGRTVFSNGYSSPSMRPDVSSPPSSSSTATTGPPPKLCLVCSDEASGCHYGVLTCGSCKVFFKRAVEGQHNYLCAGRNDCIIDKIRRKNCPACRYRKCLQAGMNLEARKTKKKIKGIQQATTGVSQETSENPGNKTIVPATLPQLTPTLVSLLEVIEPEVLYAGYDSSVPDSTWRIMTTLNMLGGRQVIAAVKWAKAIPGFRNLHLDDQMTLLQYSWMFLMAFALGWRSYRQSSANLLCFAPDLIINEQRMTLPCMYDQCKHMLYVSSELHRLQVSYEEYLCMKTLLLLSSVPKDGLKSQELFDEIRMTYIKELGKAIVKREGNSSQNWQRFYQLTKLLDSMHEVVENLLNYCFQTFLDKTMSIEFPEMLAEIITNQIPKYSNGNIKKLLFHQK
# [7] = target: Glucocorticoid receptor (Homo sapiens) (UniProt P04150); experiment: GR-EFC Redistribution (AID 451; calls by dose curve; note: potency is the fitted concentration of half-maximal effect); conditions: CHO-K1 GR-EFC translocation, beta-gal luminescence, 2 h
# In short: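 CHO-K1 cells expressing nuclear EA and GR-ED fragments of b-gal; compounds titrated up to 46 uM final, 2 h at 37 C. GR nuclear translocation read as complemented b-gal luminescence after 1 h RT detection.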
# [8] = target: Mitogen-activated protein kinase 10 (Mus musculus) (UniProt Q61831); experiment: JNK3 AlphaScreen Assay (AID 530; active = well fitted curve in either direction with a large enough effect, not every such curve was filed as active;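 note: kinase came from lysate of stimulated human HepG2 cells; signal reports phosphorylation of biotinylated GST-cJun 1-79 at Ser73 with 10 µM ATP; % is set by controls: 0 for no effect and ±100 for the full control effect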); conditions: JNK3 lysate, c-Jun phosphorylation; series mostly up to 57.1 µM
# In short: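 Activity was read by AlphaScreen after JNK3-containing HepG2 lysate (cytokine pre-activated) phosphorylated biotinylated GST-cJun with 10 uM ATP at room temperature. Phospho-Ser73 cJun antibody with Protein-A acceptor beads provided detection.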
# [9] = target: 3',5'-cyclic-AMP phosphodiesterase 4B (Homo sapiens) (UniProt Q07343); experiment: qHTS Assay for Inhibitors of PDE-IV (AID 607; active = well fitted activation curve with a large enough effect in the main read-out, with a control signal flat, not every such curve was filed as active; note: % of control where 0% means no effect); conditions: HEK293 ACTOne CNG channel cells, membrane potential fluorescence; series mostly up to 22.9 µM
# Sequence of 3',5'-cyclic-AMP phosphodiesterase 4B (Homo sapiens) (Q07343 whole entry, looked up): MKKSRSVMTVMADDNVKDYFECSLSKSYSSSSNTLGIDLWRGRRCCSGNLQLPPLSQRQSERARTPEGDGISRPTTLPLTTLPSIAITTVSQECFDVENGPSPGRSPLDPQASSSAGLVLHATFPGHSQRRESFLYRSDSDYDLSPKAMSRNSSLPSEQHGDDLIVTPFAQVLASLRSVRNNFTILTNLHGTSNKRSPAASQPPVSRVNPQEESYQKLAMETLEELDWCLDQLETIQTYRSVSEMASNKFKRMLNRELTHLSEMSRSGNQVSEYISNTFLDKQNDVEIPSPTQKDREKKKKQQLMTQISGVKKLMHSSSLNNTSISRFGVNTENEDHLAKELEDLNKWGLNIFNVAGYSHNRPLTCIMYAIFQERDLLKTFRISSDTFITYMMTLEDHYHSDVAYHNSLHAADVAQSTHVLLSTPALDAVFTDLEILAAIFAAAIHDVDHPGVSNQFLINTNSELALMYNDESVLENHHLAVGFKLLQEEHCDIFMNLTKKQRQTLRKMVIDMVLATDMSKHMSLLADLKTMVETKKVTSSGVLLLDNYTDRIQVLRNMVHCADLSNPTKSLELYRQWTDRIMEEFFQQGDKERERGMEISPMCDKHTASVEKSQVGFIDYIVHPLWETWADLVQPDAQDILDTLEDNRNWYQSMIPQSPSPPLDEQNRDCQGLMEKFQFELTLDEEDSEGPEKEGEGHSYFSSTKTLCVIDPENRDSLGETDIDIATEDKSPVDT
# In short: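 HEK293 ACTOne cells with CNG channel (1000/well), endogenous PDE4; membrane potential dye, compounds up to 22.9 uM final. Fluorescence Ex 535/Em 590; RO 20-1724 (100 uM final) as reference.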
# [10] = qHTS Assay for Lipid Storage Modulators (AID 1519; calls by dose curve); conditions: Drosophila S3 cells, BODIPY lipid droplet/cell ratio, laser cytometry, cells loaded with oleic acid
# In short: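 Cells seeded at 5,000 per well were treated with compounds over a concentration series and loaded with oleic acid (400 uM, as added). Lipid droplet fluorescence (488 nm excitation, 500-530 nm channel) was read by laser-scanning cytometry and normalized to 20 uM Triacsin C.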
# [11] = target: Dual specificity protein kinase CLK4 (Homo sapiens) (UniProt Q9HAZ1); experiment: qHTS Assay for Inhibitors of CDC-like Kinase 4 (Kinase-Glo Assay) (AID 1770); conditions: recombinant Clk4, Kinase-Glo ATP depletion luminescence; series mostly up to 66.7 µM; note: nearly all actives have a fitted effect of over 65% in size; note: potency is the fitted concentration of half-maximal effect
# Sequence of Dual specificity protein kinase CLK4 (Homo sapiens) (Q9HAZ1 whole entry, looked up): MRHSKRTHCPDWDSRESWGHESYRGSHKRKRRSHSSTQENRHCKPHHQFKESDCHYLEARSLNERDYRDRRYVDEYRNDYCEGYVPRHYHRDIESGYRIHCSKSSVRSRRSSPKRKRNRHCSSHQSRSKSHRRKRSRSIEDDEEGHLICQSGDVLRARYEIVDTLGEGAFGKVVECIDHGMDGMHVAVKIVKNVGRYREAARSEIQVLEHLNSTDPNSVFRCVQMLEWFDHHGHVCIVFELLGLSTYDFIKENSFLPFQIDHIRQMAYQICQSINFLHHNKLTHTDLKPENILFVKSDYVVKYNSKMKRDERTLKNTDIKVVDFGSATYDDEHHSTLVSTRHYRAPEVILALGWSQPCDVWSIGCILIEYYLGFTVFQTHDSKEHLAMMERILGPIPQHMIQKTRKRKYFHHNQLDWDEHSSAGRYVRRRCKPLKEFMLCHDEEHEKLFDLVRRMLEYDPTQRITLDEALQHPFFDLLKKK
# In short: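 Substrate mix (RS peptide 100 uM, ATP 1 uM) dispensed, compound pinned in, then Clk4 added to 25 nM final. Incubated 4.5 h at RT; Kinase-Glo reagent added, luminescence read after 5 min.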
# [12] = target: Dual specificity protein kinase CLK4 (Homo sapiens) (UniProt Q9HAZ1); experiment: qHTS Assay for Inhibitors of CDC-like Kinase 4 (ADP-Glo Assay) (AID 1771); conditions: recombinant CLK4, ADP-Glo luminescence; series mostly up to 80 µM; note: nearly all actives have a fitted effect of over 70% in size; note: potency is the fitted concentration of half-maximal effect
# In short: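 ADP production was read by ADP-Glo luminescence after residual ATP depletion, following 1 h room-temperature reaction of 25 nM Clk4, 1 uM ATP and 100 uM RS peptide with MgCl2, EGTA, DTT and Triton X-100.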
# [13] = target: Dual specificity protein kinase CLK4 (Homo sapiens) (UniProt Q9HAZ1); experiment: qHTS Assay for Inhibitors of CDC-like Kinase 4 (ADP-FP Assay) (AID 1795); conditions: Transcreener ADP fluorescence polarization; series mostly up to 50 µM; note: nearly all actives have a fitted effect of over 60% in size; note: potency is the fitted concentration of half-maximal effect
# In short: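 Clk4 6.25 nM; RS peptide 100 uM; ATP 1 uM; 25 mM Tris pH 7.5, 10 mM MgCl2; 1 h reaction. ADP detected via antibody/orange tracer FP displacement; TG003 positive control.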
# [14] = target: Ubiquitin carboxyl-terminal hydrolase 1 (Homo sapiens) (UniProt O94782); experiment: Inhibitors of USP1/UAF1: Pilot qHTS (AID 504865); conditions: purified USP1/UAF1, Ub-rhodamine cleavage fluorescence; series mostly up to 54.9 µM;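 note: rhodamine fluorescence freed from ubiquitin-rhodamine substrate followed over time; top concentration of the series differs between compounds; % is set by controls: 0 for no effect and ±100 for the full control effect; nearly all actives have a fitted effect of over 35% in size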
# Sequence of Ubiquitin carboxyl-terminal hydrolase 1 (Homo sapiens) (O94782 whole entry, looked up): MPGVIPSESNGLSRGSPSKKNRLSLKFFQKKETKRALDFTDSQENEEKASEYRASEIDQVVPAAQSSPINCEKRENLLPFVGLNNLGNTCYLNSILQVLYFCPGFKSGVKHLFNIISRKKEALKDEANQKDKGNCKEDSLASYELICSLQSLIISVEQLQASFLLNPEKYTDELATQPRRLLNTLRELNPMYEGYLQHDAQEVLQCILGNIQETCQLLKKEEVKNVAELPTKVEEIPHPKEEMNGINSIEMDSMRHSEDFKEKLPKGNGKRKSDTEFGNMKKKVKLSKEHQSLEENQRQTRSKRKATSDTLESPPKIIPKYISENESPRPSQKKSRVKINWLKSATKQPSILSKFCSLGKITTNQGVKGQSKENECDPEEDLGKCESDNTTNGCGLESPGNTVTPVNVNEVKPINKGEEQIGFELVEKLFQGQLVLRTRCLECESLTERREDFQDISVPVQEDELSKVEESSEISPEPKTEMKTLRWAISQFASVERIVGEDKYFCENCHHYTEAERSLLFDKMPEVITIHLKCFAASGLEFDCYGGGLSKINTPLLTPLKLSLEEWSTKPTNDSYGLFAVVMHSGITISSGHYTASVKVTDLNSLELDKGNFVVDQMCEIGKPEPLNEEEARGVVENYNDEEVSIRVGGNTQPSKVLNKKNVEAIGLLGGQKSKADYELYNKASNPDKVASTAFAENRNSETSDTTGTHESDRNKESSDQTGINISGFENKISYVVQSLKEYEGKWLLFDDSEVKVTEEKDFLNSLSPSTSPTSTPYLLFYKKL
# In short: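 In 50mM HEPES pH 7.8 containing 0.5mM EDTA, 1mM TCEP, 0.1 mg/ml BSA and 0.01% Tween-20, 1nM USP1/UAF1 is exposed to compound for 15 min, then Ub-Rho (150nM final) is added and fluorescence is read over time.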
# [15] = target: Cytochrome P450 3A4 (Homo sapiens) (UniProt P08684); experiment: qHTS Assay for Activators of Cytochrome P450 3A4 (AID 885); conditions: recombinant CYP3A4, Luciferin-PPXE luminescence, 60 min; series mostly up to 57.1 µM; note: nearly all actives have a fitted effect of over 65% in size
# Sequence of Cytochrome P450 3A4 (Homo sapiens) (P08684 whole entry, looked up): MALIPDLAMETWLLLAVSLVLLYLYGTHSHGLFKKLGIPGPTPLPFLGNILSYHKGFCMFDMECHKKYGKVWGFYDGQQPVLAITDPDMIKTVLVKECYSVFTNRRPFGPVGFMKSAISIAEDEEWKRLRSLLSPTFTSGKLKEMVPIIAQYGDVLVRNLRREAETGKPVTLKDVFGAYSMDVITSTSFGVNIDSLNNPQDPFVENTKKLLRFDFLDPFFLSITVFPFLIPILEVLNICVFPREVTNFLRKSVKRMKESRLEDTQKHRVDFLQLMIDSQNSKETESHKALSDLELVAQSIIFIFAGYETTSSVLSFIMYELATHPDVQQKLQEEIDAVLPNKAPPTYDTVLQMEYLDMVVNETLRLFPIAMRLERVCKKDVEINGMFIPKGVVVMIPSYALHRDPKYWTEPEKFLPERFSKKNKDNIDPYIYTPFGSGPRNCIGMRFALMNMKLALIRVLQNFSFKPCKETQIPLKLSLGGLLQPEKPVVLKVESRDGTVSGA
# In short: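 Human CYP3A4 dealkylates Luciferin-PPXE to luciferin, which luciferase detection converts to light. Substrate was at its KM (25uM), buffer 200mM KPO4, reaction 60 min at RT.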
# [16] = qHTS Assay for Identification of Small Molecule Agonists for Hypoxia Response Element Signaling Pathway (AID 914; active = well fitted activation curve with a large enough effect in the signal ratio, with a control signal flat, not every such curve was filed as active; the % refers to the signal ratio; note: % of control where 0% means no effect); conditions: ME-180 (cervical carcinoma) HRE-bla reporter, beta-lactamase ratio, CoCl2, 17 h; activation: stronger effect = higher value
# In short: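 HRE-bla ME-180 assay for agonist-like enhancement of an EC50 CoCl2 stimulus: 17 h at 37 degrees Celsius, CCF4 for 2.5 h, ratiometric 460/530 nm signal converted to %Activity and fitted to AC50.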
# [17] = Confirmation and Secondary Assay for Modulators of Hemoglobin Beta Chain Splicing at IVS2 654 locus (AID 910); conditions: HeLa EGFP-654 splicing reporter, GFP fluorescence, 48 h; series mostly up to 38.3 µM;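 note: HeLa cells stably carrying EGFP split by mutant beta-globin IVS2-654 intron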;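 note: potency is the fitted concentration of half-maximal effect; potency of activators that raise GFP signal by restoring correct splicing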
# In short: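 HeLa cells stably expressing EGFP interrupted by β-globin IVS2-654 intron, seeded overnight in Opti-MEM/2% FCS, then treated 2 days at 37 °C. Restored splicing read as total peak GFP intensity per well by laser scanning cytometry (488 nm excitation, 500–520 nm emission); 500 nM antisense PNA as control.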
# [18] = target: Cytochrome P450 3A4 (Homo sapiens) (UniProt P08684); experiment: qHTS Assay for Inhibitors and Substrates of Cytochrome P450 3A4 (AID 884); conditions: recombinant CYP3A4, Luciferin-PPXE luminescence; series mostly up to 57.1 µM; note: potency is the fitted concentration of half-maximal effect; nearly all actives have a fitted effect of over 50% in size
# In short: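 Luminescent readout of luciferin produced by CYP3A4 (20 nM) dealkylation of Luciferin-PPXE, 25 uM (its KM). NADPH-driven reaction ran 60 min at RT after 10 min compound preincubation; data scaled to 57 uM ketoconazole as 100% inhibition.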
# [19] = Confirmation and Secondary Assay for Modulators of Hemoglobin Beta Chain Splicing at IVS2 705 locus (AID 930); conditions: HeLa EGFP-705 splicing reporter, GFP fluorescence, 48 h; series mostly up to 38.3 µM;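 note: HeLa cells stably expressing the EGFP-705 splicing reporter; GFP fluorescence per well restored by corrected splicing of the IVS2-705 intron in EGFP; % of control where 0% means no effect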
# In short: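 HeLa IVS2-705 EGFP reporter cells, 500/well, compound 2 d at 37C; correct splicing yields fluorescent EGFP. Control: 500 nM antisense PNA. Read-out: total peak GFP intensity.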
# [20] = target: Cytochrome P450 2C19 (Homo sapiens) (UniProt P33261); experiment: qHTS Assay for Inhibitors and Substrates of Cytochrome P450 2C19 (AID 899); conditions: recombinant CYP2C19, luciferin-H EGE luminescence; series mostly up to 57.1 µM; note: % is set by controls: 0 for no effect and ±100 for the full control effect; nearly all actives have a fitted effect of over 60% in size
# Sequence of Cytochrome P450 2C19 (Homo sapiens) (P33261 whole entry, looked up): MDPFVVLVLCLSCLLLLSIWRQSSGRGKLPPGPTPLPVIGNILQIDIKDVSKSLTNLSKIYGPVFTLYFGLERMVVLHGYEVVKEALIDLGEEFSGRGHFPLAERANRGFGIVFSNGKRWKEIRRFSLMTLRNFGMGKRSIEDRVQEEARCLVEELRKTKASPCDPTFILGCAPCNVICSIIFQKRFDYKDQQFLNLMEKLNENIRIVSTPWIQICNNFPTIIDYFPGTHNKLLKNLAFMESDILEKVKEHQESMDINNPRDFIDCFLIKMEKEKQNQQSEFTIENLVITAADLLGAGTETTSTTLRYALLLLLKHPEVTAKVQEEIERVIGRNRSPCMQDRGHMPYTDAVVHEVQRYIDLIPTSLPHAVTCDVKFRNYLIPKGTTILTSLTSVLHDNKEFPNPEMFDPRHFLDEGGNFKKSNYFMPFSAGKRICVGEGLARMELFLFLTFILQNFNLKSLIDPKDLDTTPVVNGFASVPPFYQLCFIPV
# In short: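 5 nM human CYP2C19 with 10uM Luciferin-H EGE (at KM) in 50mM KPO4, compound preincubated 10 min at 37C, then NADPH regeneration for 60 min at 37C. Luciferin read by luminescence after detection reagent; normalized to 57uM ketoconazole as full inhibition.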
# [21] = measured here: cell count channel max response
# [22] = measured here: lipid channel max response
compound,measurement,setting,value
Clc1ccccc1-c1nc(NC2CCNCC2)c2ccccc2n1,Potency,[1],> 11.4 µM (inactive)
same,"activity change, negative = inhibition",[2],-8.89% (inactive)
same,Potency,[3],20 µM (active)
same,"activity change, negative = inhibition",[4],7.15% (inactive)
same,"activity, negative = inhibition",[5],3.31% (inactive)
same,Potency,[6],> 46 µM (inactive)
same,Potency,[7],> 46 µM (inactive)
same,Potency,[8],inactive
same,Potency,[9],inactive
same,"activity change, negative = inhibition",[10]; at 57.5 µM (top of the series),1.68% (inactive)
same,max response,[10]; [21],15.1%
same,max response,[10]; [22],17.6%
same,Potency,[11],10 µM (active)
same,Potency,[12],12.6 µM (active)
same,Potency,[13],12.6 µM (active)
same,Potency,[14],inactive
CN1CCN(c2ncc3ncc(=O)n(Cc4ccc(F)cc4)c3n2)CC1,Potency,[1],> 11.4 µM (inactive)
same,"activity change, negative = inhibition",[2],-13.9% (inactive)
same,Potency,[3],25.1 µM (active)
same,"activity change, negative = inhibition",[4],-8.56% (inactive)
same,"activity, negative = inhibition",[5],-18.8% (inactive)
same,Potency,[6],> 9.22 µM (inactive)
same,Potency,[7],> 46 µM (inactive)
same,Potency,[8],inactive
same,Potency,[9],inactive
same,Potency,[15],inactive
same,activation,[16],-5.68% (inactive)
same,"activity change, negative = inhibition",[10]; at 57.5 µM (top of the series),2.71% (inactive)
same,max response,[10]; [21],5.89%
same,max response,[10]; [22],7.12%
same,Potency,[11],inactive
same,Potency,[12],inactive
same,Potency,[13],inactive
same,Potency,[14],inactive
CN(C)CCCO[C@H]1C([C@H](O)CO)O[C@@H]2OC(C)(C)O[C@@H]21 (stereo partly specified),"activity change, negative = inhibition",[10]; at 57.5 µM (top of the series),1.15% (inactive)
same,max response,[10]; [21],19.8%
same,max response,[10]; [22],24%
COc1ccc2c(c1OC)C(=O)OC2C1c2c(cc3c(c2OC)OCO3)CCN1C (stereo unspecified),"activity change, negative = inhibition",[2],11.6% [at 17.2 µM] (inactive)
same,"activity change, negative = inhibition",[4],-3.27% [at 17.2 µM] (inactive)
same,"activity, negative = inhibition",[5],9.27% [at 17.2 µM] (inactive)
same,Potency,[6],> 20.6 µM (inactive)
same,"activity change, negative = inhibition",[10]; at 57.5 µM (top of the series),0.209% (inactive)
same,max response,[10]; [21],-33.3%
same,max response,[10]; [22],-33.7%
COC(=O)[C@@H]1C2CC3c4[nH]c5cc(OC)ccc5c4CCN3CC2C[C@H](OC(=O)c2cc(OC)c(OC)c(OC)c2)C1OC (stereo partly specified),Potency,[15],inactive
same,Potency,[17],15.8 µM (active)
same,"activity change, negative = inhibition",[10]; at 57.5 µM (top of the series),-8.88% (inactive)
same,max response,[10]; [21],3.77%
same,max response,[10]; [22],-5.55%
Cc1cc(/C=C\c2ccc3cc(N(C)C)ccc3[n+]2C)c(C)n1-c1ccccc1,"activity change, negative = inhibition",[2],12.4% [at 17.2 µM] (inactive)
same,Potency,[6],> 20.6 µM (inactive)
same,Potency,[7],> 20.6 µM (inactive)
same,Potency,[9],inactive
same,"activity change, negative = inhibition",[10]; at 25.7 µM (top of the series),-5.56% (inactive)
same,max response,[10]; [21],-11.1%
same,max response,[10]; [22],-18.2%
COc1cc(O)c(C(=O)/C=C/c2ccc(OC)c(O)c2)c(OC)c1,Potency,[18],6.31 µM (active)
same,Potency,[15],inactive
same,Potency,[17],inactive
same,outcome,[19],inactive
same,"activity change, negative = inhibition",[10]; at 57.5 µM (top of the series),-24.7% (inactive)
same,max response,[10]; [21],-3.92%
same,max response,[10]; [22],-25.6%
Cc1noc(C)c1-c1cncnc1N1CCN(C)CC1,Potency,[1],> 11.4 µM (inactive)
same,"activity change, negative = inhibition",[2],1.14% (inactive)
same,Potency,[3],inactive
same,"activity change, negative = inhibition",[4],-0.298% (inactive)
same,"activity, negative = inhibition",[5],24.7% (inactive)
same,Potency,[6],> 46 µM (inactive)
same,Potency,[7],> 46 µM (inactive)
same,Potency,[8],inactive
same,Potency,[9],inactive
same,Potency,[15],inactive
same,Potency,[20],inactive
same,"activity change, negative = inhibition",[10]; at 57.5 µM (top of the series),-1.64% (inactive)
same,max response,[10]; [21],15.1%
same,max response,[10]; [22],9.71%
same,Potency,[11],inactive
same,Potency,[12],inactive
same,Potency,[13],inactive
same,Potency,[14],inactive
